Reference: the supplement of paper PMC12350171
Counter-ions that a name gives are not always drawn.

Test system: S. enterica typhimurium tolC KO
Assay: growth AUC normalised to DMSO control (median) (fraction of control); higher = less growth inhibition, active = hit call of the paper
Conditions: 20 µM;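 active = normalised median growth AUC below 0.1 of DMSO control; inactive = AUC 0.1 or higher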
Procedure, shortened: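 After two overnight anaerobic passages, strains were inoculated at OD578 0.01 into mGAM in 96-well plates containing approved-drug library compounds at 20 μM and 1% DMSO. Growth was followed by reading OD578 hourly for 24 h within an anaerobic incubator. Area under the curve, taken by the trapezoidal rule up to the start of stationary phase, was normalised to same-plate vehicle wells, and the median of three biological replicates is listed.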
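Note: active when median AUC fell below 0.1.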

Row | SMILES | growth AUC normalised to DMSO control
1 | C=CCC1(CC(C)C)C(=O)NC(=O)NC1=O [Butalbital] | 1.01 (inactive)
2 | CC1C=CC=CCCC=CC=CC=CC=CC(OC2OC(C)C(O)C(N)C2O)CC2OC(O)(CC(O)C(O)CCC(O)CC(O)CC(O)CC(=O)OC(C)C(C)C1O)CC(O)C2C(=O)O (centres undefined) [Nystatine] | 1 (inactive)
3 | O=C(CCCN1CCC2(CC1)C(=O)NCN2c1ccccc1)c1ccc(F)cc1 [Spiperone] | 0.979 (inactive)
4 | COc1ccc(OC)c(C(O)C(C)N)c1 (centres undefined) [Methoxamine hydrochloride] | 0.999 (inactive)
5 | CC(C)(C)NCC(O)c1cc(Cl)c(N)c(Cl)c1 (centres undefined) [Clenbuterol hydrochloride] | 0.992 (inactive)
6 | COc1ccc(CN2CCNCC2)c(OC)c1OC [Trimetazidine dihydrochloride] | 0.994 (inactive)
7 | CC[N+]1(C)CCCC(OC(=O)C(O)(c2ccccc2)c2ccccc2)C1 (centres undefined) [Pipenzolate bromide] | 0.999 (inactive)
8 | NCC(O)c1ccc(O)cc1 (centres undefined) [Octopamine hydrochloride] | 1.03 (inactive)
9 | CC(=O)NC1CCSC1=O (centres undefined) [Citiolone] | 1.01 (inactive)
10 | O=[N+]([O-])O[C@@H]1CO[C@H]2[C@@H]1OC[C@@H]2O [Isosorbide mononitrate] | 0.99 (inactive)
11 | C=C1C[C@@H]2[C@H](CC[C@]3(C)C(=O)CC[C@@H]23)[C@@]2(C)C=CC(=O)C=C12 [Exemestane] | 0.935 (inactive)
12 | O=c1c2ccccc2[se]n1-c1ccccc1 [Ebselen] | 0.971 (inactive)
13 | O=C(CCCN1CCC(n2c(=O)[nH]c3ccccc32)CC1)c1ccc(F)cc1 [Benperidol] | 0.956 (inactive)
14 | C[N+](C)(C)CCCCCCCCCC[N+](C)(C)C [Decamethonium bromide] | 1 (inactive)
15 | CCN[C@@H](C)Cc1cccc(C(F)(F)F)c1 [Dexfenfluramine hydrochloride] | 1 (inactive)
16 | C=C(C)[C@@H]1[C@H]2OC(=O)[C@@H]1[C@]1(O)C[C@H]3O[C@]34C(=O)O[C@H]2[C@]14C [Picrotoxinin] | 1.02 (inactive)
17 | CC(C)(C)NCC(O)c1ccccc1Cl (centres undefined) [Tulobuterol hydrochloride] | 1.01 (inactive)
18 | Fc1ccc(C(OCCN2CCN(CCCc3ccccc3)CC2)c2ccc(F)cc2)cc1 | 0.914 (inactive)
19 | C=C1CC[C@@]2(O)[C@H]3Cc4ccc(O)c5c4[C@@]2(CCN3CC2CC2)[C@H]1O5 [Nalmefene hydrochloride] | 1.01 (inactive)
20 | C1CCc2nnnn2CC1 [Pentylenetetrazole] | 0.986 (inactive)

Row | SMILES | growth AUC normalised to DMSO control
21 | CCOC(=O)c1cncn1[C@H](C)c1ccccc1 [Etomidate] | 0.978 (inactive)
22 | CC(C)CC(N(C)C)C1(c2ccc(Cl)cc2)CCC1 (centres undefined) [Sibutramine hydrochloride] | 0.999 (inactive)
23 | C[N+]12CCC(CC1)C(OC(=O)C(O)(c1ccccc1)c1ccccc1)C2 (centres undefined) [Clidinium bromide] | 0.997 (inactive)
24 | CN(C)[C@@H]1C(=O)C(C(N)=O)=C(O)[C@@]2(O)C(=O)C3=C(O)c4c(O)ccc(Cl)c4[C@@](C)(O)[C@H]3C[C@@H]12 [Chlortetracycline hydrochloride] | 0.00506 (active)
25 | C[N+]1(C)[C@@H]2CC[C@H]1C[C@@H](OC(=O)C(CO)c1ccccc1)C2 (some centres undefined) [Methylatropine nitrate] | 1.02 (inactive)
26 | CC(C)N(CCC(C(N)=O)(c1ccccc1)c1ccccn1)C(C)C (centres undefined) [Disopyramide] | 0.983 (inactive)
27 | CNC(=O)Oc1ccc2c(c1)[C@]1(C)CCN(C)[C@@H]1N2C [Eserine hemisulfate salt] | 0.993 (inactive)
28 | CN1[C@@H]2CC[C@H]1C[C@@H](OC(=O)C(CO)c1ccccc1)C2 (some centres undefined) [Atropine sulfate monohydrate] | 0.987 (inactive)
29 | COc1ccc(C(CN(C)C)C2(O)CCCCC2)cc1 (centres undefined) [Venlafaxine] | 1 (inactive)
30 | NCCc1c[nH]c2ccc(O)cc12 [Serotonin hydrochloride] | 0.998 (inactive)
31 | CC(CCc1ccccc1)NC(C)C(O)c1ccc(O)cc1 (centres undefined) [Nylidrin] | 0.991 (inactive)
32 | C[N+]1(C)CCOC(O)(c2ccc(-c3ccc(C4(O)C[N+](C)(C)CCO4)cc3)cc2)C1 (centres undefined) [Hemicholinium bromide] | 1 (inactive)
33 | CC(=O)O[C@H]1C[C@@H]2CC[C@@H]3[C@H](CC[C@@]4(C)[C@H]3C[C@H]([N+]3(C)CCCCC3)[C@@H]4OC(C)=O)[C@@]2(C)C[C@@H]1[N+]1(C)CCCCC1 [Pancuronium bromide] | 1.01 (inactive)
34 | O=C1CC[C@@]2(O)[C@H]3Cc4ccc(O)c5c4[C@@]2(CCN3CC2CC2)[C@H]1O5 [Naltrexone hydrochloride dihydrate] | 0.998 (inactive)
35 | CC(Cc1ccccc1)NCCC(c1ccccc1)c1ccccc1 (centres undefined) [Prenylamine lactate] | 0.97 (inactive)
36 | CCC1(CC)C(=O)C=CNC1=O [Pyrithyldione] | 0.998 (inactive)
37 | COc1cc2c(c(OC)c1OC)-c1ccc(OC)c(=O)cc1[C@@H](NC(C)=O)CC2 [Colchicine] | 1.01 (inactive)
38 | COc1cc([C@@H]2c3cc4c(cc3[C@H](O)[C@H]3COC(=O)[C@H]23)OCO4)cc(OC)c1OC [Podophyllotoxin] | 0.996 (inactive)
39 | Oc1ccc2c3c1O[C@H]1[C@@H](O)CC[C@@]4(O)[C@@H](C2)N(CC2CCC2)CC[C@]314 [Nalbuphine hydrochloride] | 0.995 (inactive)
